Measurements as given in PubChem BioAssay (NCATS).
Inconclusive results are not listed. A call without a number means that no potency is given here. The source made the active and inactive calls. Calls follow the shape of the dose curve; as a rule, active = well fitted curve in the direction sought with a large enough effect; inconclusive = small, poorly fitted or top-dose-only effect, or another doubt; inactive = no such curve, though single readings can be large; an effect the other way counts as inactive or inconclusive.

Tests used:
[1] = molecular target: Alpha-galactosidase (Coffea arabica) (UniProt Q42656); assay: Counterscreen for Glucocerebrosidase Inhibitors: qHTS Assay for Coffee Bean alpha-Galactosidase at pH 4.5 (AID 957); also: series mostly up to about 77 µM
Alpha-galactosidase (Coffea arabica), sequence (Q42656 whole entry, looked up): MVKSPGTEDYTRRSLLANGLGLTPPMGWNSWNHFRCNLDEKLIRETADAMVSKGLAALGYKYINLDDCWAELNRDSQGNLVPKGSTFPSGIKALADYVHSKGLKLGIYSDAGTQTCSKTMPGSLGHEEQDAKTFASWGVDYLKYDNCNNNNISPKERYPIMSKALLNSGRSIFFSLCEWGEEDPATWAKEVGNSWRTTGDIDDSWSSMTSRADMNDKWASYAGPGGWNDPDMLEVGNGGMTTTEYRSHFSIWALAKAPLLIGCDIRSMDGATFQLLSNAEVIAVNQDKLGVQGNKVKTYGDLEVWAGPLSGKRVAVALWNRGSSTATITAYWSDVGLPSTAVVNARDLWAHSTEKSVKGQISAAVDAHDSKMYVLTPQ
In short: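 AC50 values derive from Hill-equation modeling of concentration-response data, normalized to no-enzyme and full-activity controls. The pH 4.5 citrate assay used 2 nM coffee bean enzyme and 80 uM fluorogenic substrate for 20 min.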

[2] = molecular target: Alpha-galactosidase (Coffea arabica) (UniProt Q42656); assay: Counterscreen for Glucocerebrosidase Inhibitors: qHTS Assay for Coffee Bean alpha-Galactosidase at pH 5.9 (AID 998)
In short: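 Green coffee bean enzyme (2 nM) with 4-methylumbelliferyl alpha-D-galactopyranoside (80 uM) in 50 mM citric acid, 0.005% Tween-20, pH 5.9, 20 min at room temperature; compounds 0.7 nM–77 uM. Stopped at pH 10, fluorescence Ex365/Em440; Hill-fit AC50.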

[3] = MultiTox-Fluor Cytotoxicity Assay - LYMP1-002 - Dead Cells (AID 960); also: potency is read from the fitted curve at half-maximal effect; nearly all actives have a fitted effect of over 60% in size
In short: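 Acute cytotoxicity in a human lymphoblastoid line is scored as rising dead-cell protease signal after 16 hr exposure at 37 C, measured fluorometrically (485/520).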

Row | Structure (SMILES) | outcome [1] | outcome [2] | Potency [3]
1 | Cc1c(C)c2c(c(C)c1O)CC[C@@](C)(CN1CCN(c3cc(N4CCCC4)nc(N4CCCC4)n3)CC1)O2 | inactive | inactive | –
2 | CCCCCCCCCCCCCCCC(=O)NC[C@@H](COP(=O)([O-])OCC[N+](C)(C)C)OCC | inactive | inactive | –
3 | C[C@@H]1C[C@@H]2[C@H]3CCC4=CC(=O)C=C[C@]4(C)[C@]3(Cl)[C@@H](O)C[C@@]2(C)[C@@]1(O)C(=O)CO | inactive | inactive | –
4 | CC1(C)CCC(NC(=O)[C@H](N)CCC(=O)O)CC1 | inactive | inactive | –
5 | C=C1C(=O)O[C@@H]2[C@@H]1CC/C(C)=C\CC[C@@]1(C)O[C@H]21 | inactive | inactive | –
6 | N[C@H](CCC(=O)NCS(=O)(=O)O)C(=O)O | inactive | inactive | –
7 | Nc1nc(Cl)nc2c1ncn2[C@@H]1O[C@@H](CO)[C@@H](O)[C@H]1O | inactive | inactive | –
8 | CC(C)[C@@H]1NC(=O)[C@H](CCCCN)NC(=O)[C@H](Cc2c[nH]c3ccccc23)NC(=O)[C@H](Cc2ccc(O)cc2)NC(=O)[C@H](C)N(C)C(=O)[C@H](Cc2ccccc2)NC1=O | inactive | inactive | –
9 | CCCN(CCc1ccccc1)[C@H]1CCc2c(O)cccc2C1 | inactive | inactive | –
10 | CC(N)=NCCCC[C@H](N)C(=O)O | inactive | inactive | –
11 | Cc1cccc([C@@H]2CN(C)CCc3c2cc(O)c(O)c3Cl)c1 | inactive | inactive | –
12 | CC(C)(C)[C@@]1(O)CCN2C[C@@H]3c4ccccc4CCc4cccc(c43)[C@@H]2C1 | inactive | inactive | –
13 | O=C(O)[C@@H]1CCCN[C@H]1C(=O)O | inactive | inactive | –
14 | CCN(CC)CC#CCOC(=O)[C@@](O)(c1ccccc1)C1CCCCC1 | inactive | inactive | –
15 | Fc1cccc(/C=N\N=C/c2cccc(F)c2)c1 | inactive | inactive | –
16 | S=C(Nc1ccccc1)Nc1nccs1 | inactive | inactive | –

Row | Structure (SMILES) | outcome [1] | outcome [2] | Potency [3]
17 | COc1ccc2c(c1)CCC1C2CC[C@]2(C)[C@H](NCCCCCCN3C(=O)C=CC3=O)CC[C@@H]12 (stereo partly specified) | inactive | inactive | –
18 | CN(C)CCO[C@](C)(c1ccccc1)c1ccccn1 | inactive | inactive | –
19 | O=C(O)CNC(=O)[C@@H](CS)Cc1ccccc1 | inactive | inactive | –
20 | O=c1n(CC2CO2)c(=O)n(CC2CO2)c(=O)n1CC1CO1 (stereo unspecified) | – | – | 31.6 µM (active)
21 | COc1ccc(CCNC[C@H](O)c2ccc(O)cc2)cc1OC | inactive | inactive | –
22 | NC(=NCc1ccc(Cl)c(Cl)c1)NC(=O)c1nc(Cl)c(N)nc1N | inactive | inactive | –
23 | O=C(O)[C@H]1CCCN(CCC=C(c2ccccc2)c2ccccc2)C1 | inactive | inactive | –
24 | N[C@H](Cc1ccc(Cl)cc1)C(=O)O | inactive | inactive | –
25 | N.N.N.N.N.N.N.N.N.N.N.N.N.N.O.O.[Ru].[Ru].[Ru] | inactive | inactive | –
26 | Nc1ncnc2c1ncn2[C@@H]1O[C@@H](COP(=O)(O)OP(=O)(O)OP(=O)(O)OP(=O)(O)OC[C@@H]2O[C@@H](n3cnc4c(N)ncnc43)[C@@H](O)[C@H]2O)[C@H](O)[C@@H]1O | inactive | inactive | –
27 | CC[C@H](C)[C@@H]1O[C@]2(CC[C@@H]1C)C[C@H]1C[C@H](CC=C(C)[C@@H](O[C@H]3C[C@H](OC)[C@H](O[C@H]4C[C@H](OC)[C@H](O)[C@H](C)O4)[C@H](C)O3)[C@@H](C)C=CC=C3CO[C@@H]4[C@@H](O)C(C)=C[C@H](C(=O)O1)[C@@]34O)O2 | inactive | inactive | –
28 | CC(C)(Oc1ccc([C@@H]2CC2(Cl)Cl)cc1)C(=O)O | inactive | inactive | –
29 | CC(=O)S[C@@H]1CC2=CC(=O)CC[C@@]2(C)[C@H]2CC[C@]3(C)[C@H](CC[C@@]34CCC(=O)O4)[C@H]12 | inactive | inactive | –
30 | CNCC[C@H](Oc1ccccc1OC)c1ccccc1 | inactive | inactive | –
31 | C[C@H]1CN(S(=O)(=O)c2cccc3cnccc23)CCN1 | inactive | inactive | –
